Measurements taken from article PMC4336329 (PLoS ONE, 2015).
The whole screen tested about 310,000 compounds, of which about 2,200 (0.71%) showed an effect of 50% or more. The effect is printed as a negative number. What follows is part of a selection rich in strong results, with near analogues and random picks from the rest.

Molecular target: human ether-à-go-go-related gene (hERG) potassium channel (human, UniProt Q12809)
Test: primary screen, population patch clamp on CHO cells stably expressing hERG; higher = less effect of the substance

Chain of human ether-à-go-go-related gene (hERG) potassium channel (Q12809 whole entry, looked up): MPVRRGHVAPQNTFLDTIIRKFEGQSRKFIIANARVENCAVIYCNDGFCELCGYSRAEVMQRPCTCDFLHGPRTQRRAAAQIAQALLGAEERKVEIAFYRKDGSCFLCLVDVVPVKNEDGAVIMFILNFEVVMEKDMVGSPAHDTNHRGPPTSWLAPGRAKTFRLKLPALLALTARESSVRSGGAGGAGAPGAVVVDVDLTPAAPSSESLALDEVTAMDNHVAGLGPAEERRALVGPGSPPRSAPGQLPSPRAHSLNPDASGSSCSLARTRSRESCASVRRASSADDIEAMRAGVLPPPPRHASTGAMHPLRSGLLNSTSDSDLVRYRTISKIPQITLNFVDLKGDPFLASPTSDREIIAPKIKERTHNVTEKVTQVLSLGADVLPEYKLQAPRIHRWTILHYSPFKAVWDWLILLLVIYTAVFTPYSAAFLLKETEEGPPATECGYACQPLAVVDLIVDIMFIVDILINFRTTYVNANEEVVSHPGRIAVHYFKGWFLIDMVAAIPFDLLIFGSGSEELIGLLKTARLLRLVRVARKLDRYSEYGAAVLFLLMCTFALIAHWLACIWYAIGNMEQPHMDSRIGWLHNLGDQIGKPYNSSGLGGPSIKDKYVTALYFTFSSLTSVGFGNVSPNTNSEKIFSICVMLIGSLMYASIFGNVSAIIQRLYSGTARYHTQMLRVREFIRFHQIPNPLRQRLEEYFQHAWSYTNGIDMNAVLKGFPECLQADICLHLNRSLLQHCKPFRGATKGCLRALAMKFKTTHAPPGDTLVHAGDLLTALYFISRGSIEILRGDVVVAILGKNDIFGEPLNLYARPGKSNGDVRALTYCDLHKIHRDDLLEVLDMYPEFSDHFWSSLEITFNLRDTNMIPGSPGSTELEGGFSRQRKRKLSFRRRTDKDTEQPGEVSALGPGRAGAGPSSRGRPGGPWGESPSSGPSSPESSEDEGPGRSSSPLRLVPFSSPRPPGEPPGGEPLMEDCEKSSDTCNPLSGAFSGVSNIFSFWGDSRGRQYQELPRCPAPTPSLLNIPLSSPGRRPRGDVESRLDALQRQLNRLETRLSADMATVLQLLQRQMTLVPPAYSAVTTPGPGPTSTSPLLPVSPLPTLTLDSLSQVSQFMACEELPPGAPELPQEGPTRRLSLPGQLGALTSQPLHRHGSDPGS

| SMILES | hERG current change (%, negative = inhibition) at 1uM |
| --- | --- |
| CCC1=Nc2cc(C(=O)NCCCN3CCOCC3)ccc2Sc2ccc(Br)cc21 | 15.9% |
| COc1ccc(-c2nc(C#N)c(NCCc3ccccc3)o2)cc1OC | 10.5% |
| O=C(NCCN1CCN(Cc2ccc([N+](=O)[O-])cc2)CC1)C(=O)Nc1ccccc1 | -53.8% |
| CCOC(=O)C1CCN(CC(O)COCc2ccccc2)CC1.O=C(O)C(=O)O (stereo not drawn) | 3.28% |
| CC(Sc1nc2ccc(Br)cc2[nH]1)C(=O)O (stereo not drawn) | -11.3% |
| O=C(OCc1ccc2c(c1)OCO2)c1ccc(S(=O)(=O)N2CCCC2)cc1 | 3.44% |
| O=C(ONC1=NCCCCC1)c1cccc([N+](=O)[O-])c1 | 11.8% |
| CCCCN(CCCC)CCNC(=O)CN1C(=O)CSc2ccc(S(=O)(=O)N3CCCCC3)cc21 | -51.7% |
| O=C(c1cc2cc([N+](=O)[O-])ccc2oc1=O)N1CCOCC1 | 7.86% |
| Cc1cccn2c(CN3CCSCC3)c(C(=O)N3CCOCC3)nc12 | -1.36% |
| Cc1ccc(OC(=O)c2ccc3nc(C)sc3c2)cc1 | 10% |
| O=C(CCNS(=O)(=O)c1ccc(Cl)cc1)N1CCN(Cc2ccccc2)CC1 | -16.1% |
| Cc1nn(C)c(C(=O)N2CCc3ccccc32)c1Br | 4.79% |
| O=C(NNc1ccccc1F)c1ccccc1 | 2.87% |
| COc1ccc(C(=O)NC2CC2)cc1OC1CCN(Cc2ccccc2F)CC1 | -64.5% |
| CCOC(=O)N1CCN(C(=O)COC(=O)c2ccc(O)cc2O)CC1 | 16.8% |
| O=C(c1cc(Br)ccc1Cl)N1CCN(c2ccc(N3CCOCC3)nn2)CC1 | 5.71% |
| COc1ccc(CN2CCCC(C(=O)c3ccc(SC)cc3)C2)cc1Cn1cccn1 (stereo not drawn) | -68.5% |
| CC(C)(C)OC(=O)N1CCC(c2cc(-c3cccs3)n[nH]2)CC1 | 4.89% |

| SMILES | hERG current change (%, negative = inhibition) at 1uM |
| --- | --- |
| CC(C)N(C)C1CCN(C(=O)Nc2ccc(Cl)c(Cl)c2)CC1 | -19.5% |
| O=C(NCCc1ccccc1)C(=O)Nc1ccc([N+](=O)[O-])cc1 | 11% |
| COc1ccc(CNC(=O)CSc2nnc3c(n2)[nH]c2ccc(OC)cc23)cc1 | 11.1% |
| O=C(CCN1CCN(c2ccccc2)CC1)N/N=C/c1ccc([N+](=O)[O-])o1 | -58.5% |
| CC(=O)n1nc(-c2ccccc2)nc1NCc1cccs1 | 7.45% |
| COc1cccc(-c2nnc(-c3ccco3)o2)c1 | 14.6% |
| CC(C)(C)OC(=O)NC(CNCc1ccccc1)Cc1ccccc1 (stereo not drawn) | 3.93% |
| COc1cc(C2NC(=O)C(C#N)=C(Nc3cccc(C)c3)S2)ccc1O (stereo not drawn) | 18.5% |
| COc1ccc(CN2CCN(Cc3c[nH]c4ccccc34)CC2)cc1.O=C(O)C(=O)O | -27.2% |
| CCCc1[nH]n(-c2ccc(F)cc2)c(=O)c1C=Nc1cccc(F)c1 | 16.9% |
| O=C(NCC1CCN(C(=O)c2cccc([N+](=O)[O-])c2)CC1)c1cccc([N+](=O)[O-])c1 | -5.98% |
| COc1cc(CN2CCC(n3nccc3NC(=O)C3CCOC3)CC2)ccc1F (stereo not drawn) | 2.37% |
| N=c1c(C(=O)NCC2CCCO2)cc2c(=O)n3ccccc3nc2n1C1CCCCC1 (stereo not drawn) | -79.2% |
| CCN(CC)CCN1C(=O)c2ccccc2NC1c1ccc(F)cc1 (stereo not drawn) | -30.5% |
| O=C(NC(=S)Nn1cnc2c(cnn2-c2ccccc2)c1=O)c1ccc(Cl)cc1 | 11.4% |
| CCn1c(SCC(=O)c2c(N)n(C)c(=O)n(C)c2=O)nnc1-c1ccccc1 | 14.2% |
| CSc1ccccc1OCc1cc(C(=O)NC2CCc3ccccc32)no1 (stereo not drawn) | 17.2% |
| O=C(NCC(=O)N1CCN(C/C=C/c2ccccc2)CC1)c1ccc(OC(F)F)cc1 | -50.4% |
| CCOC(=O)c1cc2c(=O)n3ccccc3nc2n(CCCOC)c1=NC(=O)c1cccnc1 | -18.4% |

| SMILES | hERG current change (%, negative = inhibition) at 1uM |
| --- | --- |
| COc1ccc(N2C(=O)CCC(C(=O)N3CCN(c4ccccn4)CC3)C2c2ccc(F)cc2)cc1 (stereo not drawn) | -21.3% |
| Cn1ncc2nnn(-c3ccccc3)c(=O)c21 | -0.008% |
| COc1ccc(NC(=O)COc2cccnc2[N+](=O)[O-])cc1OC | 15.8% |
| CCCCN(CC)C(=O)Cc1ccccc1OC | 18% |
| COc1ccc(/C=N\NC(=O)c2ccccc2)cc1COc1ccc(F)cc1 | 4.81% |
| COc1ccc(C(=O)C2CCCN(Cc3cnc(C)s3)C2)cc1OC (stereo not drawn) | 2.68% |
| CN(C)CCNc1oc(COc2cccc(Cl)c2)nc1C#N | -4.66% |
| CCN(CC(=O)NCc1ccc(Cl)cc1)C(=O)/C=C/c1cc(OC)c(OC)c(OC)c1 | 11.2% |
| Cc1nccc2c1[nH]c1ccccc12 | 10.2% |
| CSCC(=O)N1CCCC(N2CCN(c3ccc(F)cc3)CC2)C1 (stereo not drawn) | 0.918% |
| CC(C)c1cc(C(=O)N2CCCC(N3CCN(c4ccc(F)cc4)CC3)C2)no1 (stereo not drawn) | -36.4% |
| Cc1cccn2c(=O)c3cc(C(=O)NCC4CCCO4)c(=N)n(Cc4cccnc4)c3nc12 (stereo not drawn) | -96.3% |
| CCc1nnc(NC(=O)C2CCC2)s1 | 3.46% |
| N=c1c(C(=O)NC2CCCCC2)cc2c(=O)n3ccccc3nc2n1Cc1cccnc1 | -50.6% |
| O=[N+]([O-])c1cc([N+](=O)[O-])c(Oc2cc(Cl)cc(Cl)c2)cc1NN1CCCCC1 | 11.6% |
| CCCNc1nc(C)cc(-c2cc(C(=O)Nc3ccccc3)on2)n1 | 6.25% |
| CCOC(=O)C1(CCOc2ccccc2)CCN(Cc2cccc3c2OCO3)CC1 | -7.1% |
| Nc1c(Cl)cc(C(=O)c2c3ccc([N+](=O)[O-])cc3[n+]([O-])n2CCC[NH3+])cc1Cl.O=C([O-])C(F)(F)F | 1.56% |
| COc1ccc(CC(=O)NCC2CCCN(Cc3ccc(OC)cc3F)C2)cc1 (stereo not drawn) | 6.22% |
